The panel holds about 83,000 compounds, 20% with a hit somewhere; the sample as a whole holds those more often.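 Results are percent growth after 48 hours of single-concentration exposure. 100 means growth as in untreated cells, lower positive values show inhibition; negative values down to -100 show cell death.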 Values without a mark were called inactive. The source made the active and inactive calls. Rule for the calls: active = growth percent below 10; inactive = the rest.
Experiments:
Test in all cases: NCI-60 one-dose screen, 48 h (100 = growth as untreated, 0 = no growth, -100 = all killed)
Conditions in all cases: 10 µM unless noted
DU-145 prostate = test system: DU-145 prostate
K-562 leukemia = test system: K-562 leukemia
MALME-3M melanoma = test system: MALME-3M melanoma
MDA-MB-231 breast = test system: MDA-MB-231 breast
RXF 393 renal = test system: RXF 393 renal
SF-268 CNS = test system: SF-268 CNS
SF-295 CNS = test system: SF-295 CNS
SF-539 CNS = test system: SF-539 CNS
UACC-257 melanoma = test system: UACC-257 melanoma
M14 melanoma = test system: M14 melanoma

Row | SMILES | growth (DU-145 prostate) [%] | growth (K-562 leukemia) | growth (MALME-3M melanoma) | growth (MDA-MB-231 breast) | growth (RXF 393 renal) | growth (SF-268 CNS) | growth (SF-295 CNS) | growth (SF-539 CNS) | growth (UACC-257 melanoma) | growth (M14 melanoma)
1 | C=CCN(/C=C1/C(=O)O[C@H](COC)[C@@]2(C)C1=C(O)C(=O)C1=C2[C@H](OC(C)=O)C[C@]2(C)C(=O)CC[C@@H]12)CC=C | 26.6 | 40.9% | -1.8% (active) | 42% | -41.1% (active) | 29.9% | 5.72% (active) | -19.1% (active) | 15.8% | 28.2%
2 | CCCCn1c(C)nc2ccc(Nc3nc(N4CCN(C)CC4)nc4nc[nH]c34)cc21 | 91.8 | 83.2% | 102% | 86.2% | 95% | 73.2% | 105% | 87.6% | 101% | 107%
3 | Cc1cc(C2(c3ccc(O)c(C)c3)OS(=O)(=O)c3ccccc32)ccc1O | 122 | 104% | 91.7% | 102% | 98.5% | 112% | 105% | 99% | 100% | 99.9%
4 | Cc1cn(-c2cc(NC(=O)c3ccc(C)c(Nc4nccc(-c5cnccn5)n4)c3)cc(C(F)(F)F)c2)cn1 | 82.2 | 4.39% (active) | 16.6% | 55.4% | 129% | 65.1% | 93.9% | 98.2% | 38.4% | 18.7%
5 | NC1(c2ccc(-c3nc4ccn5c(=O)[nH]nc5c4cc3-c3ccccc3)cc2)CCC1 | 60.9 | -16.8% (active) | -70.8% (active) | 37.4% | -21.7% (active) | 52.3% | -65.5% (active) | -80.9% (active) | -67.6% (active) | -66.5% (active)
6 | CCNC(=O)Nc1nc2ccc(Oc3ccnc(C(=O)NC)c3)cc2s1 | 103 | 8.24% (active) | 67.3% | 73% | 103% | 92.8% | 70.5% | 77.6% | 87.1% | 40.7%
7 | COC(=O)[C@H](Cc1ccccc1)NC(=O)[C@@H](OC)[C@@H]1Cc2cc3cc(OC4CC(OC5CC(O)C(O)C(C)O5)C(O)C(C)O4)c(C)c(O)c3c(O)c2C(=O)[C@H]1OC1CC(OC2CC(OC3CC(C)(O)C(O)C(C)O3)C(O)C(C)O2)C(O)C(C)O1 (stereo not given in full) | 11.8 | 5.63% (active) | -54.8% (active) | -8.99% (active) | -75% (active) | -2% (active) | -9.46% (active) | -35.7% (active) | -16.2% (active) | -60.8% (active)
8 | COc1ccc(C(=O)c2cc(OC)c(OC)c(OC)c2)cc1/C=C/C(=O)c1ccc(F)cc1 | 85.5 | 9.61% (active) | 65.6% | 68.4% | 88.3% | 77% | 84.3% | 51.8% | 86.6% | 72.5%
9 | COC(=O)[C@@H](OC)[C@@H]1Cc2cc3cc(OC4CC(OC5CC(O)C(O)C(C)O5)C(O)C(C)O4)c(C)c(O)c3c(O)c2C(=O)[C@H]1OC1CC(OC2CC(OC3CC(C)(O)C(O)C(C)O3)C(O)C(C)O2)C(O)C(C)O1 (stereo not given in full) | 10.2 | 4.16% (active) | -58% (active) | -8.44% (active) | -73% (active) | 3.86% (active) | -10.6% (active) | -41.6% (active) | -11.2% (active) | -71.5% (active)
10 | Cn1c(=O)c(F)c(Nc2ccc(I)cc2F)c2c(=O)n(C[C@@H](O)CO)cnc21 | 52.1 | 28.5% | 0.26% (active) | 19% | -3.91% (active) | 59.5% | 77.5% | 52.3% | -21.4% (active) | 6.75% (active)
11 | Cn1c(Nc2ccc(C(F)(F)F)cc2)nc2cc(Oc3ccnc(-c4ncc(C(F)(F)F)[nH]4)c3)ccc21 | 60.4 | 61.8% | -11.7% (active) | 51.7% | 7.28% (active) | 46.1% | 54.1% | 21.2% | 11.9% | 15.7%
12 | C[C@@H](NC(=O)c1ncnc(N)c1Cl)c1ncc(C(=O)Nc2cc(C(F)(F)F)c(Cl)cn2)s1 | 94.9 | 11.5% | 3.24% (active) | 39% | 106% | 93% | 90.2% | 86.4% | -13.9% (active) | 15%
13 | C[C@@]1(C(=O)Nc2ccc(F)nc2)CCCN1c1nc(Nc2cc(C3CC3)[nH]n2)c2cccn2n1 | 38.9 | 27.3% | 55.3% | 20.7% | -45.9% (active) | 15.5% | -13.2% (active) | 16.3% | 22.1% | 21.6%
